High-throughput results deposited in PubChem by National Center for Advancing Translational Sciences (NCATS).
A549 tox – Nrf2 qHTS screen for inhibitors: counterscreen for cytotoxicity; AID 504648, 2011; 0.16% of 390,000 active; Potency, µM (top dose mostly 46 µM), hits mostly inhibitors; A549 ARE-Fluc cells, CellTiter-Fluor viability, 18-24 h
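A549 ARE-Fluc cells in 5% FBS OPTI-MEM, 5000 cells/well, rested 2 h then exposed to compounds in concentration-response for 18-24 h at 37 °C. Viability by CellTiter-Fluor fluorescence (Ex 405/Em 525) after 30 min; luciferase luminescence (BugLite, 15 min, RT) read afterwards.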
mIDH1 inhibitor – qHTS for Inhibitors of mutant isocitrate dehydrogenase 1 (IDH1): qHTS; Isocitrate dehydrogenase [NADP] cytoplasmic (Homo sapiens), O75874; AID 602179, 2012; Potency, µM (highest dose often 76.6 µM), actives largely listed as inhibitors; IDH1-R132H enzyme, NADPH consumption, diaphorase/resazurin fluorescence; 0.093% of 390,000 active; further: nearly all actives have a fitted effect of over 65% in size
Target sequence (O75874 whole entry R132H, stated change not applied): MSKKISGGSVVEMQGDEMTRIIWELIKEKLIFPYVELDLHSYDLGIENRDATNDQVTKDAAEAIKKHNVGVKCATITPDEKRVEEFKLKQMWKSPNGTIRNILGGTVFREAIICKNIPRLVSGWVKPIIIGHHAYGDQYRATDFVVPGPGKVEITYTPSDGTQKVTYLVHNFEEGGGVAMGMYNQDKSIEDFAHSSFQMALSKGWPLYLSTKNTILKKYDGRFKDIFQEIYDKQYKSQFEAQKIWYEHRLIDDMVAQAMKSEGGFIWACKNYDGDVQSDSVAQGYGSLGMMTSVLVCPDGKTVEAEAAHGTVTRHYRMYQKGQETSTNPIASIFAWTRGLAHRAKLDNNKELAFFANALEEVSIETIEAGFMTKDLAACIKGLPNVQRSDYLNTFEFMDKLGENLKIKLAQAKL
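IDH1-R132H (0.5 ug/mL) preincubated 30 min with compound, then NADPH (0.016 mM) and alpha-KG (2 mM) added; 80 min at RT, pH 7.5. Remaining NADPH coupled via diaphorase/resazurin to fluorescence (540/590 nm); concentration-response curves normalized to no-enzyme control.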
ELG1 repair inh – qHTS screen for small molecules that inhibit ELG1-dependent DNA repair in human embryonic kidney (HEK293T) cells expressing luciferase-tagged ELG1; 2.3% of 330,000 active; Potency, µM (top dose mostly 46.1 µM), actives largely listed as inhibitors; HEK293T ELG1-luciferase reporter, luminescence, 16 h; DNA damage induced by 5-fluorouridine; further: nearly all actives have a fitted effect of over 55% in size
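Overnight (16 hr) co-exposure of 2,000 cells/well to 5-fluorouridine and compound at 37 °C preceded detection. Luciferase was quantified via ONE-Glo luminescence; loss of signal denotes inhibition.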
Nrf2 inh – Nrf2 qHTS screen for inhibitors; Potency, µM (titrated, usually from 46 µM), hits mostly inhibitors; A549 ARE-Fluc reporter, luciferase luminescence, 18-24 h; 2.1% of 360,000 active; further: nearly all actives have a fitted effect of over 60% in size
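Quantitative HTS in A549 cells stably bearing an antioxidant response element-firefly luciferase construct. Inhibition of Nrf2-driven transcription was scored by luminescence after 18-24 h of compound exposure at 37 °C.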
Nrf2 activator – qHTS of Nrf2 Activators. 0.31% of 410,000 active. Potency, µM (titrated, usually from 46.1 µM), most hits filed as activators. AREc32 ARE-luciferase reporter (MCF7-derived line), luminescence, 24 h; further: nearly all actives have a fitted effect of over 65% in size
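Luminescent ARE reporter assay in AREc32_Fluc cells: overnight plating at 37 deg C, 24 hr compound incubation, Steady-Glo added, 30 min RT before reading.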
Large screens that a line does not name were inactive. An excerpt weighted towards active compounds, which were near 3.8% of everything screened. The call rests on the fitted dose curve; in most records, active means well fitted curve in the direction sought with a large enough effect; inconclusive means small, poorly fitted or top-dose-only effect, or another doubt; inactive means no such curve, though single readings can be large; an effect the other way counts as inactive or inconclusive.

CC(=O)c1sc(Nc2cccc3ccccc23)nc1C	none (no result: ELG1 repair inh)
CN(c1cccc(NC(=O)CN(c2ccc(Cl)c(Cl)c2)S(=O)(=O)c2ccccc2)c1)S(C)(=O)=O	ELG1 repair inh 16µM, Nrf2 inh inconclusive
Cc1ccc(NC(=O)c2nc[nH]c2C(=O)N[C@@H](C)c2ccccc2)cc1	ELG1 repair inh inconclusive, Nrf2 inh inconclusive
O=C(CCCSc1ccccc1)Nc1nc(-c2ccco2)c(-c2ccco2)s1	ELG1 repair inh inconclusive
Cc1c(C(=O)Nc2cccc(C(F)(F)F)c2)sc2nc[nH]c(=O)c12	none (no result: ELG1 repair inh, Nrf2 inh)
Cc1ccc(C(=O)Nc2nc(-c3ccco3)c(-c3ccco3)s2)o1	Nrf2 activator 1.3µM
CCCCNC(=O)CS(=O)Cc1nc(-c2cccc(C)c2)oc1C (stereo not given)	none
O=C(c1ccco1)N1CCN(c2nc(C3CC3)nc3c2nnn3Cc2ccccc2Cl)CC1	ELG1 repair inh inconclusive, Nrf2 inh 16µM
COc1ccc(-n2nnnc2S(=O)(=O)Cc2ccc(C(=O)O)cc2)cc1	ELG1 repair inh inconclusive, Nrf2 inh inconclusive
CCn1c(COc2ccc(Cl)cc2)nnc1SC1CCc2ccccc2C1=O (stereo not given)	ELG1 repair inh inconclusive, Nrf2 inh 26µM
O=C(Nc1cccc(C(F)(F)F)c1)N1CCC(CN2CCCCCC2)CC1	none (no result: ELG1 repair inh)
CC(=O)Nc1nc(C)c(-c2csc(Nc3cccc([N+](=O)[O-])c3)n2)s1	ELG1 repair inh 2.9µM, Nrf2 inh inconclusive
O=C(Cn1c(SCCOc2ccc(Cl)cc2)nc2ccccc21)N1CCCCC1	none (no result: ELG1 repair inh)
CC(C)N1C(=O)S/C(=C/c2ccc(Sc3nc4ccccc4[nH]3)o2)C1=O	A549 tox inconclusive, ELG1 repair inh inconclusive, Nrf2 inh 15µM
O=C1CSC(=S)N1/N=C/c1cc(Br)ccc1O	none (no result: A549 tox, mIDH1 inhibitor, Nrf2 inh, Nrf2 activator)
COc1cc(C(=O)Nc2nc(-c3ccc(Cl)cc3)c(C)s2)ccc1OCC(=O)Nc1ccc(F)cc1	A549 tox inconclusive, ELG1 repair inh inconclusive, Nrf2 inh 21µM
COc1ccc(CN(C(=O)CSc2nnc(-c3ccccc3C)o2)c2ccc(F)cc2)cc1	ELG1 repair inh inconclusive (no result: Nrf2 inh)
CN(c1ccccc1)S(=O)(=O)c1cccc(C(=O)Nc2ccc3c(c2)CCC3)c1	ELG1 repair inh 15µM, Nrf2 inh inconclusive
CC(=O)Nc1ccc(Nc2nc(-c3sc(NC(C)=O)nc3C)cs2)cc1	ELG1 repair inh 23µM
Cc1nn(C)c(C)c1CN(C)C(=O)c1cnn2c1NC(c1ccccc1)CC2C(F)(F)F (stereo not given)	ELG1 repair inh inconclusive, Nrf2 inh inconclusive
O=C(N1CCc2cc([S+](=O)([O-])N3CCN([S+](=O)([O-])c4c(F)cccc4F)CC3)ccc2C1)C(F)(F)F	none (no result: mIDH1 inhibitor, ELG1 repair inh, Nrf2 activator)
CCCCn1nc(C(=O)NCC(c2cccs2)N2CCOCC2)c2ccccc2c1=O (stereo not given)	ELG1 repair inh 18µM
CCc1ccc(N(CC(=O)NCc2ccco2)C(=O)CCC(=O)Nc2nccs2)cc1	none
CCCCc1nc(NCCNC(=O)c2ccco2)c(C#N)c2c1CSC(C)(C)C2	ELG1 repair inh 15µM
CC1=C(c2ccc(C(C)C)cc2)S(=O)(=O)N=C1N1CCC(C(=O)NCc2ccccc2)CC1	Nrf2 inh inconclusive (no result: mIDH1 inhibitor, ELG1 repair inh)
CCOc1cc(S(=O)(=O)n2cc(-c3ccc(F)cc3)c(N)n2)cc(OCC)c1OCC	ELG1 repair inh 15µM, Nrf2 inh inconclusive
S=c1[nH]cnc2scc(-c3ccc(Cl)cc3)c12	ELG1 repair inh 16.4µM, Nrf2 inh inconclusive
Cc1csc2nc3cc(C(N)=O)ccc3c(=O)n12	ELG1 repair inh inconclusive
